From PubChem BioAssay (NCI) come the findings set out here.

SMILES strings stand for the structures. About 83,000 compounds went through this panel and 20% of them were active in at least one assay; those are over-represented in the sample as a whole.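 Growth was measured after 48 h exposure to one concentration of compound in 96-well plates. Values under 10 count as active.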 Unmarked numbers belong to inactive results. Calls of active or inactive are those of the source.

Holding throughout (test): NCI-60 one-dose screen, 48 h (100 = growth as untreated, 0 = no growth, -100 = all killed)
What all share (conditions): 10 µM unless noted

In assay [1] the test system is DU-145 prostate.
The test system of assay [2] is K-562 leukemia.
In assay [3] the test system is MALME-3M melanoma.
For assay [4], the system named is MDA-MB-231 breast.
Assay [5] deals with RXF 393 renal.
Assay [6] relates to SF-268 CNS.
For assay [7], the system named is SF-295 CNS.
Assay [8] relates to SF-539 CNS.
The test system of assay [9] is UACC-257 melanoma.
Assay [10] relates to M14 melanoma.
The test system of assay [11] is HCT-15 colon.
Assay [12] has as its system HT29 colon.
Assay [13] relates to SNB-75 CNS.
For assay [14], the system named is SNB-19 CNS.
Assay [15] concerns U251 CNS.
The test system of assay [16] is PC-3 prostate.
For assay [17], the system named is SK-MEL-5 melanoma.
For assay [18], the system named is UACC-62 melanoma.
For assay [19], the system named is LOX IMVI melanoma.
Assay [20] deals with SK-MEL-28 melanoma.

Regarding `c1csc(-c2cnc3nonc3n2)c1`, the growth in [1] was 108%; in assay [2], 67.4%; in [3], 100%; in [4] it was 82%; in assay [5], 117%; in assay [6] it was 88.7%. Also, the growth in [7] is 101%; in [8] it was 96.8%; in [9], 75.3%; in assay [10], 89.4%; in assay [11], 89.7%; in [12], 91.2%. Further, the growth was 79.8% in assay [13]; 81.6% in [14]; 88% in [15]; 66.3% in assay [16]; 87.9% in assay [17]; 79.3% in [18]. Moreover, the growth in assay [19] is 62.6%; in [20] it was 104%.

Regarding `CC1(C)CC(=O)c2cc3c(N)c(C(=O)Nc4ccc(Cl)cc4)sc3nc2C1`, the growth in assay [1] is 103%; in assay [2] it was 107%; in assay [3], 119%; in [4], 115%; in assay [5] it was 116%; in [6], 125%. Also, the growth in assay [7] is 100%; in assay [8], 114%; in assay [9] it was 91.4%; in assay [10], 107%; in assay [11] it was 108%; in assay [12] it was 96.4%. For the same compound, the growth in assay [13] was 114%; in assay [14], 114%; in assay [15], 103%; in assay [16], 105%; in [17], 96%; in assay [18], 105%. Further, the growth in assay [19] is 109%; in [20], 118%.

`CCOC(=O)c1ccc(NC(=O)CSC(N)=O)cc1`: the growth is 114% in assay [1]; 103% in assay [2]; 145% in assay [3]; 95.9% in assay [4]; 129% in assay [5]; 110% in assay [6]. The growth in assay [7] is 101%; in assay [8] it was 96.4%; in assay [9] it was 107%; in assay [10], 94.8%; in assay [11], 99.4%; in [12] it was 126%. The growth in assay [13] is 149%; in [14], 91.1%; in [15], 94.1%; in assay [16], 85.6%; in assay [17] it was 103%; in [18], 96.8%. Also, the growth in [19] was 85.7%; in assay [20], 128%.

As to `COc1ccc(-c2cc(C(=O)Nc3ccc(C)cc3)nc3[nH]c(=O)sc23)cc1`, the growth was 89.6% in assay [1]; 61.9% in [2]; 73.3% in [3]; 86.3% in [4]; 85.8% in assay [5]; 88.7% in assay [6]. Besides, the growth is 70.7% in assay [7]; 75.6% in assay [8]; 51.4% in [9]; 70.8% in assay [10]; 63.8% in assay [11]; 81.4% in assay [12]. Moreover, the growth was 102% in [13]; 57.7% in assay [14]; 56.2% in assay [15]; 73.8% in assay [16]; 37.2% in [17]; 31.3% in assay [18]. The growth is 77.7% in assay [19] and 70% in [20].

`COc1ncnc2[nH]cc(CN3CCN(c4ccc(F)cc4)CC3)c12`: the growth in [1] was 116%; in assay [2], 108%; in assay [3], 103%; in [4], 117%; in assay [5], 111%; in assay [6] it was 104%. The growth in assay [7] is 98.1%; in assay [8] it was 108%; in [9], 99.8%; in assay [10] it was 106%; in [11], 104%; in assay [12], 91.2%. Besides, the growth was 100% in assay [13]; 102% in [14]; 99.2% in [15]; 100% in assay [16]; 103% in assay [17]; 106% in assay [18]. Besides, the figures for the growth in [19] and in assay [20] were 106% and 114%, respectively.

Take `NC(N)=NC1CCCCC1`: the growth in [1] is 22.3%; in assay [2], 93.5%; in assay [3], 101%; in [4], 117%; in assay [5] it was 97.3%; in assay [6], -15.8% (active). Further, the growth in assay [7] is 120%; in [8] it was 105%; in assay [9], 90.6%; in assay [10] it was 103%; in assay [11], 103%; in assay [12] it was 97.1%. In addition, the growth in assay [13] is 107%; in assay [14] it was 104%; in [15], 89.9%; in assay [16] it was 89.8%; in [17], 107%; in assay [18], 99.6%. Moreover, the growth in assay [19] was 91.6%; in assay [20] it was 109%.

Turning to `CN1C2CCC1/C(=C\c1ccc(F)cc1)C(=O)/C2=C/c1ccc(F)cc1`, the growth in [1] was 9.38% (active); in assay [2], 16.2%; in assay [3], 61.7%; in assay [4] it was 53.7%; in [5], 66.2%; in assay [6], 63%. The growth was 72% in [7]; 73.6% in assay [8]; 25.8% in assay [9]; 41.2% in [10]; 38.7% in [11]; 15.5% in assay [12]. The growth in assay [13] is 59.6%; in assay [14], 55.7%; in assay [15] it was 16.2%; in assay [16] it was 34.5%; in [17], 40.1%; in assay [18] it was 26.4%. Further, the growth in assay [19] was 28.2%; in [20] it was 73%.

Regarding `NC(=O)c1ccc[n+](Cc2ccccc2)c1`, the growth in assay [1] was 101%; in [2], 113%; in [3], 75.4%; in assay [4], 105%; in assay [5], 97.6%; in assay [6], 107%. For the same compound, the growth in assay [7] is 109%; in assay [8], 96.7%; in assay [9] it was 95.3%; in assay [10], 96.3%; in assay [11], 96.7%; in [12] it was 101%. Moreover, the growth in assay [13] is 95.1%; in [14], 106%; in [15], 92.8%; in assay [16] it was 94.6%; in assay [17], 97.6%; in [18], 99.7%. In addition, the growth in assay [19] was 95.6%; in assay [20] it was 103%.
